# For some assays here: Measured potencies and affinities stand elsewhere.
# Experiments:
# Design in all cases: scale not given: direction of the effect not stated beside the values
# [1] = biological target: Protein translocase subunit SecA (Escherichia coli (strain K12)) (UniProt P10408); test: Assay to Identify E. coli SecA ATPase Inhibitors; type: functional; details: 30 µM
# [2] = biological target: T1, Ubiquitin-activating enzyme e1, putative (Leishmania donovani (strain BPK282A1)) (UniProt E9BSI1); test: Leishmania donovani Ubiquitin Activating Enzyme (LdE1); type: functional; details: 30 µM
# T1 sequence (whole entry): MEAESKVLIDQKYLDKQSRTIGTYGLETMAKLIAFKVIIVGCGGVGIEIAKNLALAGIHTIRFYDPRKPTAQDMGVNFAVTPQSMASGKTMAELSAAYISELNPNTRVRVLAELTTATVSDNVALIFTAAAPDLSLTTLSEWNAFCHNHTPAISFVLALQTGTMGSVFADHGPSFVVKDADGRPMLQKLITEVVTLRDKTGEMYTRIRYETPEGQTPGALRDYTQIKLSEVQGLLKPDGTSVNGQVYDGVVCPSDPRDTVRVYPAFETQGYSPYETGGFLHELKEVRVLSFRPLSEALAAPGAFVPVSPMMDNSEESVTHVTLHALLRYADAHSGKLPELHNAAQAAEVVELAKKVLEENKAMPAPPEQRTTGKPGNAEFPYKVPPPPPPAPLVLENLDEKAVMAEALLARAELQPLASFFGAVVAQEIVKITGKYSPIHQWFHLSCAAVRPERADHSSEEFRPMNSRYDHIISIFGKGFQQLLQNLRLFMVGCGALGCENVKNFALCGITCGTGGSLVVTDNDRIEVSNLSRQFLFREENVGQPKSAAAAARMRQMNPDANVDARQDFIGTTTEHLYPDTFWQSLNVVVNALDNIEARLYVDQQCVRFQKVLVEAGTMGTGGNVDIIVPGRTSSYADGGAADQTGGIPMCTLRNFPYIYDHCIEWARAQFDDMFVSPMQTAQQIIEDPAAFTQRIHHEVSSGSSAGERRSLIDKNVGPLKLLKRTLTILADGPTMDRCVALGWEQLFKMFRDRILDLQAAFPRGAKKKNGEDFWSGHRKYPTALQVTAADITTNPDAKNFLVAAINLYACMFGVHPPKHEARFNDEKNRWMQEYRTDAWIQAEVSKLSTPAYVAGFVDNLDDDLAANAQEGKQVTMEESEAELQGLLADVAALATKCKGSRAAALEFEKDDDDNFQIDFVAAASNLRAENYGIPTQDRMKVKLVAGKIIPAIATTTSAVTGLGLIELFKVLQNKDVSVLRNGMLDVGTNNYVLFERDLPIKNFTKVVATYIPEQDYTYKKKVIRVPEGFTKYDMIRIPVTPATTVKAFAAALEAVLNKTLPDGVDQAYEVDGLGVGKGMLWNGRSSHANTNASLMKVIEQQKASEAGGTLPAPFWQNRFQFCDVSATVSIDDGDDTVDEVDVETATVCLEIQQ
# [3] = biological target: AMP-activated protein kinase, AMPK (Homo sapiens) (UniProt P54646+O43741+P54619+Q9UGJ0+Q9Y478+Q13131+Q9UGI9); test: AMP-dependent Kinase enzyme assay. An in vitro enzyme assay that detects ADP turnover that is directly proportional to AMPK activity. This uses naive AMPK that is activated during the assay with MK-8722; type: functional; details: 30 µM
# [4] = biological target: Sialic acid-binding Ig-like lectin 9 (Homo sapiens) (UniProt Q9Y336); test: Hs-Siglec9 ALPHAscreen SOP 20170721; details: 10 µM
# Trypanosoma cruzi = test: Trypanosoma cruzi phosphomannomutase and mannose-1-phosphate guanylyltransferase assay; type: functional; details: 10 µM
# [5] = biological target: T2, Arginase-2, mitochondrial (Homo sapiens) (UniProt P78540); test: in vitro enzyme assay to detect the production of urea directly proportional to the activity of Arginase II; type: functional; details: 33.3 µM; note: in the data most compounds retested in dose-response had high values
# T2 sequence (whole entry): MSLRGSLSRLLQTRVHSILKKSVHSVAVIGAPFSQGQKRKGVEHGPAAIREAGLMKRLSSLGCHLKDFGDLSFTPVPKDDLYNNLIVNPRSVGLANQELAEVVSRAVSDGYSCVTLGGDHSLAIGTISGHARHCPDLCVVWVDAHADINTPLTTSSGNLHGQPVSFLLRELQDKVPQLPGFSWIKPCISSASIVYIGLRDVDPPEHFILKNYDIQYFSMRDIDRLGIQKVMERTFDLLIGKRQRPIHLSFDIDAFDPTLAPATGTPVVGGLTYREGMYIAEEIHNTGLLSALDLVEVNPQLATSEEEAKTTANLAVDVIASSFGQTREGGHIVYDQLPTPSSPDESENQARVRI
# [6] = biological target: T3, Proteasome subunit beta (Trypanosoma cruzi) (UniProt O96673); test: Trypanosoma cruzi proteasome chymotrypsin-like activity (TcProtChymo) assay.; note: in the data most compounds retested in dose-response had high values; type: functional; details: 9.37 µM
# T3 sequence (whole entry): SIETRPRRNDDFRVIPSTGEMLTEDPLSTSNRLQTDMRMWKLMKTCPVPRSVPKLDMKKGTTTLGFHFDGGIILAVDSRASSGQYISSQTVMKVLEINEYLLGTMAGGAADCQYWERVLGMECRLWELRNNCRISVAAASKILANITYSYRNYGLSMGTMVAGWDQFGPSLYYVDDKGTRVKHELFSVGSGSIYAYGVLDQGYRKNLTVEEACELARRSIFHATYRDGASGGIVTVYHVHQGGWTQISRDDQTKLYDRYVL
# Homo sapiens = species: Homo sapiens; test: To identify inhibition of the IFN signalling (Jak-Stat) pathway via expression of an eGFP reporter gene under the control of an IFN-stimulated response element (ISRE) containing MxA promoter.; type: functional; details: 30 µM
# [7] = biological target: T4, Tyrosyl-tRNA synthetase, putative (Trypanosoma cruzi (strain CL Brener)) (UniProt Q4DSP6); test: Trypanosoma cruzi tyrosyl tRNA synthetase (TcYRS) _High Tyrosine SOP; type: functional; details: 30 µM; note: in the data most compounds retested in dose-response had high values
# T4 sequence (whole entry): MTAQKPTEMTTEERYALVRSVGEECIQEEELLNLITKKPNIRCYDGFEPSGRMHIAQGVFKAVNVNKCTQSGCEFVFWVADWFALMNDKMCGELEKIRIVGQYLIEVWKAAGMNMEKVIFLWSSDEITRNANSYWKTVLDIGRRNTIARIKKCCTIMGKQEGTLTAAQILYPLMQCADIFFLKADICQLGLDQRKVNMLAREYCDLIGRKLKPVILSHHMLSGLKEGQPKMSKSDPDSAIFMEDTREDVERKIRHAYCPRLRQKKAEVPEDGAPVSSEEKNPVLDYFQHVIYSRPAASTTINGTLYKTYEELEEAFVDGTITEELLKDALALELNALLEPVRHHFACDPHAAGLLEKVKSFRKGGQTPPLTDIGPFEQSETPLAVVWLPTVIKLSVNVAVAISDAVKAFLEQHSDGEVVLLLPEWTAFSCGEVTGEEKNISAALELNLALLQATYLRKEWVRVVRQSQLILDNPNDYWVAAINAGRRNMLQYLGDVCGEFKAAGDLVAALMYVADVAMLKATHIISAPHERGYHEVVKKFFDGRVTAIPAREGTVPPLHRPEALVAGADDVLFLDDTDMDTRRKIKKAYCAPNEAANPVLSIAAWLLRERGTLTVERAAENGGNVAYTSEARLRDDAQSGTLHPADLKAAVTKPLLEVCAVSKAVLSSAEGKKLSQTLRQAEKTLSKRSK
# [8] = biological target: T4, Tyrosyl-tRNA synthetase, putative (Trypanosoma cruzi (strain CL Brener)); test: Trypanosoma cruzi tyrosyl tRNA synthetase (TcYRS) SOP; type: functional; details: 30 µM
# [9] = biological target: Chromo domain-containing protein 1 (Saccharomyces cerevisiae (strain ATCC 204508 / S288c) (Baker's yeast)) (UniProt P32657); test: ScCHD-1 Enzyme Inhibition Assay; type: functional; details: 30 µM; note: in the data most compounds retested in dose-response had high values
# Sequence of Chromo domain-containing protein 1 (Saccharomyces cerevisiae (strain ATCC 204508 / S288c) (Baker's yeast)) (P32657 whole entry, the tested form may be a part): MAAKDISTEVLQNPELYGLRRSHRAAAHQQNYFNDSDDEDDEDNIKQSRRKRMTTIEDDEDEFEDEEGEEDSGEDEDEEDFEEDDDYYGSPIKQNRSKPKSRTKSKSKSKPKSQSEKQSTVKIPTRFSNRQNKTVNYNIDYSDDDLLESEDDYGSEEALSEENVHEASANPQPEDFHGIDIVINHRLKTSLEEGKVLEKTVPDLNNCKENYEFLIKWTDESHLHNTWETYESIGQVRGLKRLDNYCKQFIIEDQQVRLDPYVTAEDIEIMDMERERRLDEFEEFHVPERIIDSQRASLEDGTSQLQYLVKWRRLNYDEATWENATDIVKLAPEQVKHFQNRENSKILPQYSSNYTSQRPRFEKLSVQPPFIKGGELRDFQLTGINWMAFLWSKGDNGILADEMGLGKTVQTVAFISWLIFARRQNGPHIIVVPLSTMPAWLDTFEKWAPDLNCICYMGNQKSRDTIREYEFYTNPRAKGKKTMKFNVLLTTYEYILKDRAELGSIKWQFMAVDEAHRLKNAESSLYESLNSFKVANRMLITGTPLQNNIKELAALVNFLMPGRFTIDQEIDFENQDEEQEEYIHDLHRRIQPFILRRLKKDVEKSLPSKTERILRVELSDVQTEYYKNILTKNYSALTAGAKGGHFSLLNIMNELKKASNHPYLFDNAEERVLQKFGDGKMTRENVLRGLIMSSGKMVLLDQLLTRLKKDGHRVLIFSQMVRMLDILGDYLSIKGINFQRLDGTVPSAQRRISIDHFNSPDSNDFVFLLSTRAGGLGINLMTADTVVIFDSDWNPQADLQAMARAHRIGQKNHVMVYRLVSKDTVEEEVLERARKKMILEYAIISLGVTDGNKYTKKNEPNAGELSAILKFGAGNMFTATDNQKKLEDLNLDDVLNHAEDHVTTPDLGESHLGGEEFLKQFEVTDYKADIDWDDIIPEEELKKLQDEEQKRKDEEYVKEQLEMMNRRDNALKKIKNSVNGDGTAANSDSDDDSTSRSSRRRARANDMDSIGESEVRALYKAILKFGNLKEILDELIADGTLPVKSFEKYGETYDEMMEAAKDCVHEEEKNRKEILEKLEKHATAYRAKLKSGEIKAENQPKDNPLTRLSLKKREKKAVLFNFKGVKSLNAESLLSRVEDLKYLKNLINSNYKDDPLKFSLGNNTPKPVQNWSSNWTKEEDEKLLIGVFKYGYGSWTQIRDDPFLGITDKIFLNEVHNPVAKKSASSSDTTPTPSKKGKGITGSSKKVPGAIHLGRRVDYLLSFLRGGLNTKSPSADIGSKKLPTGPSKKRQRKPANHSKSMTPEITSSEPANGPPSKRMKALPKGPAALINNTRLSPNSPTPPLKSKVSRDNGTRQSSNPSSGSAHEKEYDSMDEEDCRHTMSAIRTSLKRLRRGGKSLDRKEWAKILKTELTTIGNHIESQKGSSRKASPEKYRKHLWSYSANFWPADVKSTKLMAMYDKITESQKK
# Sequence of Sialic acid-binding Ig-like lectin 9 (Homo sapiens) (Q9Y336 whole entry): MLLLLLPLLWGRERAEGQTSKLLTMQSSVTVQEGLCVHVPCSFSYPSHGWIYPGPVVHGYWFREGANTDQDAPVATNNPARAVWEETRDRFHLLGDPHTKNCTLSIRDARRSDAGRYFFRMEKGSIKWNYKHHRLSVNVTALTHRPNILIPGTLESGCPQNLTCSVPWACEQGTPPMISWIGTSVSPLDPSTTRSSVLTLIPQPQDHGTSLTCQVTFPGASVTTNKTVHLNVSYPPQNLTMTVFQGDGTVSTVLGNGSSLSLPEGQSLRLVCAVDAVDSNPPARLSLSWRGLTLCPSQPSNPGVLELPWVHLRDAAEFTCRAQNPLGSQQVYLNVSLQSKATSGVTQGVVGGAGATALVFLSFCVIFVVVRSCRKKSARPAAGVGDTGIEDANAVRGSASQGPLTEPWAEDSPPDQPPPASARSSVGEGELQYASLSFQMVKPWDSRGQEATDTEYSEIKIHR
# Sequence of Protein translocase subunit SecA (Escherichia coli (strain K12)) (P10408 whole entry): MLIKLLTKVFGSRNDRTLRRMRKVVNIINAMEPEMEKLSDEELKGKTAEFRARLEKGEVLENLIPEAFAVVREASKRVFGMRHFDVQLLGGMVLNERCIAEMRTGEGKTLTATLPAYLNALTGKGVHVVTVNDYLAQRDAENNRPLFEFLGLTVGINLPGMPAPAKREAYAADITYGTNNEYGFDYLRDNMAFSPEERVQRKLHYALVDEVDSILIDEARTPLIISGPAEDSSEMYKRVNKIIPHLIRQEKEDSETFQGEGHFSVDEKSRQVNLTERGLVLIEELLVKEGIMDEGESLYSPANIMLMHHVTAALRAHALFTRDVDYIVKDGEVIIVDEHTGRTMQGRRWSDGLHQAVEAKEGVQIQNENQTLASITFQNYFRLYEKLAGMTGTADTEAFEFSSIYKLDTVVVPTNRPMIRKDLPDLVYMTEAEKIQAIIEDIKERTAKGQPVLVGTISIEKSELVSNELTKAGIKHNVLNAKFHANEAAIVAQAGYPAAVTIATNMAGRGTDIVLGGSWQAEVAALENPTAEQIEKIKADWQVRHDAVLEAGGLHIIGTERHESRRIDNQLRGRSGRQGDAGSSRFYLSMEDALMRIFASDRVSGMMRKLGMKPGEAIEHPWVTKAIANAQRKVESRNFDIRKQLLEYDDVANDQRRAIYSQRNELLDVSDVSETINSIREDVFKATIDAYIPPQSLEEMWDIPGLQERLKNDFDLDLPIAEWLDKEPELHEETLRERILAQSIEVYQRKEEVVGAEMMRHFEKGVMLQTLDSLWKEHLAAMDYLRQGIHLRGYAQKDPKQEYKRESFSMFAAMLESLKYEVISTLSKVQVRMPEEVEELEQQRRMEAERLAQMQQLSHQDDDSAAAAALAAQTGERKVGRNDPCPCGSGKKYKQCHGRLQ
structure (smiles),measurement,setting,value
CC(C)c1nnc2n1CCN(C(=O)c1ccc(CN(C)C)cc1)C2,Percent Effect,[1],-3.27%
same,Percent Effect,[2],-2.6%
same,Percent Effect,[3],-13.6%
same,Percent Effect,[4],-5.41%
same,Percent Effect,Trypanosoma cruzi,-2.84%
same,Percent Effect,[5],1.47%
same,Percent Effect,[6],12.5%
same,Percent Effect,Homo sapiens,22.6%
same,Percent Effect,[7],0.952%
same,Percent Effect,[8],-2.35%
same,Percent Effect,[9],-18.4%
CC(C)N(C)Cc1cn2c(n1)CN(C(=O)Cc1ccsc1)CC2,Percent Effect,[1],-5.71%
same,Percent Effect,[2],2.74%
same,Percent Effect,[3],3.83%
same,Percent Effect,[4],1.25%
same,Percent Effect,Trypanosoma cruzi,-2.78%
same,Percent Effect,[5],-2%
same,Percent Effect,[6],7.28%
same,Percent Effect,Homo sapiens,-1.74%
same,Percent Effect,[7],5.21%
same,Percent Effect,[8],6.17%
same,Percent Effect,[9],-0.437%
O=C(NCCC1=CCCCC1)NCc1nnc2n1CCC2,Percent Effect,[1],-2.33%
same,Percent Effect,[2],15.8%
same,Percent Effect,[3],1.86%
same,Percent Effect,[4],-11.8%
same,Percent Effect,Trypanosoma cruzi,-5.88%
same,Percent Effect,[5],7.91%
same,Percent Effect,[6],6.18%
same,Percent Effect,Homo sapiens,7.88%
same,Percent Effect,[7],7.39%
same,Percent Effect,[8],16.1%
same,Percent Effect,[9],-8.65%
CC(C)CNC(=O)[C@H]1CCS(=O)(=O)[C@@H]2CN(Cc3cccc(Cl)c3)C[C@H]12,Percent Effect,[1],-8.49%
same,Percent Effect,[2],0%
same,Percent Effect,[3],6.38%
same,Percent Effect,[4],3.48%
same,Percent Effect,Trypanosoma cruzi,-2.15%
same,Percent Effect,[5],0%
same,Percent Effect,[6],12.3%
same,Percent Effect,Homo sapiens,12.5%
same,Percent Effect,[7],3.96%
same,Percent Effect,[8],1.22%
same,Percent Effect,[9],3.36%

# Reference: ChEMBL document CHEMBL3988442, “University of Dundee, Small-Polar-MMV Screening Library” (2021)
